Measured values reported in PubChem BioAssay AID1159580 (chemical genetic matrix, 2015).
Out of some 5,500 compounds screened, about 2,000 (36%) were called active. Roughly 18% stayed inconclusive and do not appear here. Rule as the data show it: active = normalized growth mostly below about 0.91 (no sharp cut-off); inconclusive = no clear call, values can overlap the other calls; inactive = mostly above about 0.92. This is one part of the list.

Test: chemical genetic growth profiling, strain panel (AID 1159580);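 also: tested at 20 µM; growth read once vehicle control cultures reached saturation at 30 °C; 1 = growth at the plate median or of vehicle wells; lower values mean less growth of the strain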
Conditions: growth OD

Measured: normalized growth

CNCc1ccccc1
inactive: S. cerevisiae deletion strains, locus YJR066W, strain TOR1, active compounds read low 0.978 | S. cerevisiae deletion strains, locus YKL009W, strain mrt4, active compounds read low 0.999 | S. cerevisiae deletion strains, locus YKL068W, active compounds read low 0.981 | S. cerevisiae deletion strains, locus YKL085W, strain MDH1 (second series), active compounds read low 0.976 | S. cerevisiae deletion strains, locus YKL085W, strain MDH1, active compounds read low 0.976 | S. cerevisiae deletion strains, locus YKL160W, strain elf1, active compounds read low 1 | S. cerevisiae deletion strains, locus YKL190W, strain CNB1, active compounds read low 0.996 | S. cerevisiae deletion strains, locus YKR001C, strain vps1, active compounds read low 1.04 | S. cerevisiae deletion strains, locus YKR026C, strain gcn3, active compounds read low 1.03 | S. cerevisiae deletion strains, locus YKR091W, strain srl3, active compounds read low 1.02 | S. cerevisiae deletion strains, locus YLL001W, strain dnm1, active compounds read low 1.02 | S. cerevisiae deletion strains, locus YLL026W, active compounds read low 1.01 | S. cerevisiae deletion strains, locus YLL041C, strain sdh2, active compounds read low 1.02 | S. cerevisiae deletion strains, locus YLR027C, strain aat2, active compounds read low 0.997 | S. cerevisiae deletion strains, locus YLR039C, strain RIC1, active compounds read low 1.01 | S. cerevisiae deletion strains, locus YLR058C, strain SHM2, active compounds read low 0.973 | S. cerevisiae deletion strains, locus YLR102C, strain apc9, active compounds read low 0.99 | S. cerevisiae deletion strains, locus YLR113W, strain HOG1, active compounds read low 0.981 | S. cerevisiae deletion strains, locus YLR221C, strain rsa3, active compounds read low 1.01 | S. cerevisiae deletion strains, locus YLR258W, strain gsy2, active compounds read low 1.03 | S. cerevisiae deletion strains, locus YLR262C, strain YPT6 (second series), active compounds read low 1.01 | S. cerevisiae deletion strains, locus YLR262C, strain YPT6, active compounds read low 1 | S. cerevisiae deletion strains, locus YLR268W, strain sec22, active compounds read low 1.03 | S. cerevisiae deletion strains, locus YLR320W, strain mms22, active compounds read low 1.02 | S. cerevisiae deletion strains, locus YLR330W, strain CHS5, active compounds read low 0.999 | S. cerevisiae deletion strains, locus YLR342W, strain FKS1 (second series), active compounds read low 1.05 | S. cerevisiae deletion strains, locus YLR342W, strain FKS1, active compounds read low 1.02 | S. cerevisiae deletion strains, locus YLR357W, strain rsc2, active compounds read low 1.02 | S. cerevisiae deletion strains, locus YLR370C, strain arc18, active compounds read low 1.02 | S. cerevisiae deletion strains, locus YLR371W, strain rom2, active compounds read low 0.999 | S. cerevisiae deletion strains, locus YLR384C, strain iki3, active compounds read low 1 | S. cerevisiae deletion strains, locus YLR418C, strain cdc73, active compounds read low 0.991 | S. cerevisiae deletion strains, locus YML016C, strain PPZ1, active compounds read low 0.996 | S. cerevisiae deletion strains, locus YML032C, strain rad52, active compounds read low 0.949 | S. cerevisiae deletion strains, locus YML120C, strain ndi1, active compounds read low 1.02 | S. cerevisiae deletion strains, locus YML124C, strain tub3, active compounds read low 0.983 | S. cerevisiae deletion strains, locus YMR058W, strain fet3, active compounds read low 0.97 | S. cerevisiae deletion strains, locus YMR078C, strain ctf18, active compounds read low 0.987 | S. cerevisiae deletion strains, locus YMR125W, strain sto1, active compounds read low 1.02 | S. cerevisiae deletion strains, locus YMR129W, active compounds read low 1.02 | S. cerevisiae deletion strains, locus YMR205C, strain PFK2, active compounds read low 1.03 | S. cerevisiae deletion strains, locus YMR223W, strain ubp8, active compounds read low 0.969 | S. cerevisiae deletion strains, locus YMR231W, strain pep5, active compounds read low 0.99 | S. cerevisiae deletion strains, locus YMR263W, strain SAP30, active compounds read low 0.992 | S. cerevisiae deletion strains, locus YMR307W, strain GAS1, active compounds read low 0.914 | S. cerevisiae deletion strains, locus YNL067W, strain RPL9B, active compounds read low 0.984 | S. cerevisiae deletion strains, locus YNL071W, strain lat1, active compounds read low 1.03 | S. cerevisiae deletion strains, locus YNL153C, strain GIM3, active compounds read low 0.978 | S. cerevisiae deletion strains, locus YNL183C, strain NPR1, active compounds read low 0.91 | S. cerevisiae deletion strains, locus YNL209W, strain ssb2, active compounds read low 1.01 | S. cerevisiae deletion strains, locus YNL233W, strain BNI4, active compounds read low 1.01 | S. cerevisiae deletion strains, locus YNL248C, strain rpa49, active compounds read low 1.03 | S. cerevisiae deletion strains, locus YNL250W, strain rad50, active compounds read low 0.981 | S. cerevisiae deletion strains, locus YNL271C, strain bni1, active compounds read low 0.994 | S. cerevisiae deletion strains, locus YNL298W, strain CLA4, active compounds read low 0.988 | S. cerevisiae deletion strains, locus YNL307C, strain MCK1, active compounds read low 1.01 | S. cerevisiae deletion strains, locus YNL322C, strain KRE1 (second series), active compounds read low 1.02 | S. cerevisiae deletion strains, locus YNL322C, strain KRE1, active compounds read low 0.994 | S. cerevisiae deletion strains, locus YNR049C, strain mso1, active compounds read low 1.02 | S. cerevisiae deletion strains, locus YNR052C, strain pop2, active compounds read low 0.991 | S. cerevisiae deletion strains, locus YOL006C, strain TOP1, active compounds read low 1.1 | S. cerevisiae deletion strains, locus YOL012C, strain htz1 1.52 | S. cerevisiae deletion strains, locus YOL147C, strain pex11, active compounds read low 0.989 | S. cerevisiae deletion strains, locus YOR001W, strain rrp6, active compounds read low 1.01 | S. cerevisiae deletion strains, locus YOR061W, strain CKA2, active compounds read low 0.983 | S. cerevisiae deletion strains, locus YOR069W, strain VPS5, active compounds read low 1 | S. cerevisiae deletion strains, locus YOR070C, strain gyp1, active compounds read low 1.01 | S. cerevisiae deletion strains, locus YOR080W, strain dia2, active compounds read low 1.02 | S. cerevisiae deletion strains, locus YOR083W, strain WHI5, active compounds read low 1.01 | S. cerevisiae deletion strains, locus YOR106W, strain vam3, active compounds read low 1.04 | S. cerevisiae deletion strains, locus YOR136W, strain idh2, active compounds read low 0.996 | S. cerevisiae deletion strains, locus YOR144C, strain elg1, active compounds read low 0.991 | S. cerevisiae deletion strains, locus YOR184W, strain ser1, active compounds read low 1 | S. cerevisiae deletion strains, locus YOR231W, strain MKK1, active compounds read low 0.987 | S. cerevisiae deletion strains, locus YOR265W, strain rbl2, active compounds read low 1.01 | S. cerevisiae deletion strains, locus YOR270C, strain vph1, active compounds read low 1.08 | S. cerevisiae deletion strains, locus YOR290C, strain snf2, active compounds read low 1.02 | S. cerevisiae deletion strains, locus YOR316C, strain cot1, active compounds read low 0.986 | S. cerevisiae deletion strains, locus YPL051W, strain arl3, active compounds read low 1 | S. cerevisiae deletion strains, locus YPL055C, strain LGE1, active compounds read low 0.993 | S. cerevisiae deletion strains, locus YPL078C, strain atp4, active compounds read low 1.02 | S. cerevisiae deletion strains, locus YPL106C, strain sse1, active compounds read low 1.01 | S. cerevisiae deletion strains, locus YPL240C, strain hsp82, active compounds read low 1.02 | S. cerevisiae deletion strains, locus YPL241C, strain CIN2, active compounds read low 0.995 | S. cerevisiae deletion strains, locus YPL256C, strain CLN2, active compounds read low 0.973 | S. cerevisiae deletion strains, locus YPR119W, strain clb2, active compounds read low 0.991 | S. cerevisiae deletion strains, locus YPR141C, strain kar3, active compounds read low 0.975 | S. cerevisiae deletion strains, locus YPR163C, strain tif3, active compounds read low 0.979 | S. cerevisiae deletion strains, locus YPR167C, strain met16, active compounds read low 0.982 | S. cerevisiae deletion strains, strain wtn01, active compounds read low 1.06 | S. cerevisiae strains, strain wild type, active compounds read low 0.992
